From PubChem BioAssay (Tox21)
Results filed as inconclusive are left out. Where a call stands in place of a potency, no number is given. The source made the active and inactive calls. Unless noted, the call rests on the fitted dose curve.

What was measured:
[1] = Nuclear factor erythroid 2-related factor 2/antioxidant responsive element (Nrf2/ARE) small molecule agonists: qHTS cell viability counter screen in human keratinocytes (AID 1919968; active means well fitted curve in the direction sought with a large enough effect in the repeat runs; an effect the other way counts as inactive or inconclusive; further: nearly all actives have a fitted effect of over 55% in size; further: potency means the concentration at half of the fitted maximal effect)
Outline: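 Fluorescence read-out from CellTiter-Fluor after 1 h at 37 C. Wells held HaCaT-derived ARE-luciferase reporter cells (1,500/well) treated 23 h with DMSO-dissolved compounds. Run in the same wells as the luciferase agonist read.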

[2] = Nuclear factor erythroid 2-related factor 2/antioxidant responsive element (Nrf2/ARE) small molecule agonists: luciferase reporter gene qHTS assay in human keratinocytes (AID 1919969); further: nearly all actives have a fitted effect of over 35% in size; further: potency means the concentration at half of the fitted maximal effect
[3] = molecular target: Gonadotropin-releasing hormone receptor (Homo sapiens) (UniProt P30968); assay: Human gonadotropin-releasing hormone receptor (GnRHR) small molecule agonists, calcium flux assay in GnRHR-HEK293 cells (AID 1920063); further: nearly all actives have a fitted effect of over 35% in size
Outline: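 Calcium-dye fluorescence, Ex/Em=480/540, recorded every 1 sec over 3 min after compound addition to GnRHR-HEK293 cells. Cells had been seeded 18 hours earlier and dye-loaded for 1 hour at 37 C. Fifteen concentrations, triplicates.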

[4] = molecular target: KiSS-1 receptor (Homo sapiens) (UniProt Q969F8); assay: Human kisspeptin (KISS1R) small molecule agonists, calcium flux assay in KISS1R-HEK293 cells (AID 1920064; active means well fitted curve in the direction sought with a large enough effect in the repeat runs; an effect the other way counts as inactive or inconclusive)
Outline: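 Calcium flux read-out: kinetic fluorescence at Ex/Em=480/540, 1 s intervals over 3 min, after pin-tool compound addition to dye-loaded KISS1R-HEK293 cells. Fifteen concentrations, triplicates.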

[5] = G protein-coupled receptor (GPCR) small molecule agonists, calcium flux assay: HEK293 wild type cell line counter screen (AID 1920065)
Outline: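 Agonist mode; 18 h seeding at 37 C, 1 h dye load at 37 C; compounds pinned from DMSO, ATP as positive control; kinetic fluorescence 480/540 nm, 3 min, 1 s reads; 15 concentrations, triplicate.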

[6] = p53 small molecule agonists, cell-based qHTS assay with human liver microsomes (AID 1963577);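 further: p53 response element beta-lactamase reporter cells with liver microsomes plus NADPH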
Outline: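 p53RE-bla cells; 5 h settle, 37 C/5% CO2; cpd + HLM 0.5 mg/mL + NADPH 0.5 mg/mL (final); 16 h 37 C; LiveBLAzer 2 h RT dark; fluorescence readout.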

[7] = p53 small molecule agonists, cell-based qHTS assay with rat liver microsomes (AID 1963578)
Outline: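 Rat liver microsome activation: microsomes 0.5 mg/mL, NADPH 0.5 mg/mL final; p53RE-bla cells, 16 h 37 C; LiveBLAzer readout, 2 h RT dark.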

[8] = p53 small molecule agonists, cell-based qHTS assay with human liver microsomes: qHTS cell viability counter screen (AID 1963579); further: nearly all actives have a fitted effect of over 45% in size
Outline: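 Luminescent CellTiter-Glo read-out, 30 min at room temperature, gauged cytotoxicity in p53RE-bla cells exposed 16 h at 37 C to DMSO-dissolved compounds with metabolic activation by human liver microsomes and NADPH, each 0.5 mg/mL final.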

[9] = p53 small molecule agonists, cell-based qHTS assay with rat liver microsomes: qHTS cell viability counter screen (AID 1963580); further: nearly all actives have a fitted effect of over 45% in size
Outline: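 After the beta-lactamase ratio was read, CellTiter-Glo was added to the same wells and luminescence measured at 30 min; cells had been treated 16 h at 37 C with compounds, rat liver microsomes and NADPH (0.5 mg/mL final each).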

[10] = p53 small molecule agonists, cell-based qHTS assay: qHTS cell viability counter screen (AID 1963581); further: nearly all actives have a fitted effect of over 45% in size
Outline: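 Cytotoxicity read-out: ATP-based luminescence (CellTiter-Glo, 30 min RT) measured in the same wells as the p53 reporter assay, HCT-116 p53RE-bla cells, 16 h compound exposure at 37 C.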

[11] = p53 small molecule agonists, cell-based qHTS assay (AID 1963582; active means well fitted activation curve with a large enough effect in the signal ratio in the repeat runs, not every such curve was filed as active; the % refers to the signal ratio)
Outline: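 Fluorescence intensity read-out of a beta-lactamase reporter under a p53 response element. Cells were exposed to DMSO-dissolved compounds for 16 h at 37 C, then developed with FRET substrate for 2 h at RT.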

[12] = molecular target: 5-hydroxytryptamine receptor 2A (Homo sapiens) (UniProt P28223); assay: 5-hydroxytryptamine receptor 2A (HTR2A) small molecule antagonists, cell-based qHTS assay (AID 1963586); further: nearly all actives have a fitted effect of over 45% in size
Outline: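 CHO cells stably expressing human HTR2A were plated for 18 h at 37 C, then loaded with calcium dye for 1 h. Compounds were preincubated 5 min at room temperature before DOI (4 nM solution) was added. Kinetic fluorescence was read for 3 min.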

[13] = molecular target: 5-hydroxytryptamine receptor 2A (Homo sapiens) (UniProt P28223); assay: 5-hydroxytryptamine receptor 2A (HTR2A) small molecule agonists, cell-based qHTS assay (AID 1963587); further: nearly all actives have a fitted effect of over 30% in size
Outline: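 CHO cells stably expressing human HTR2A, plated 18 h, loaded with calcium dye 1 h at 37 C. Agonist mode: compounds added and intracellular calcium fluorescence recorded kinetically for 2 min at 1 sec intervals.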

[14] = molecular target: Muscarinic acetylcholine receptor M1 (Homo sapiens) (UniProt P11229); assay: Cholinergic receptor muscarinic 1 (CHRM1) small molecule antagonists, cell-based qHTS assay (AID 1963588); further: nearly all actives have a fitted effect of over 40% in size; further: potency means the concentration at half of the fitted maximal effect
Outline: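 Compounds were tested at 15 concentrations in three independent runs. Dye-loaded CHRM1-CHO cells were exposed 5 min at room temperature before stimulation by acetylcholine added at 50nM. Intracellular calcium was read kinetically on FDSS for 3 min.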

[15] = molecular target: Muscarinic acetylcholine receptor M1 (Homo sapiens) (UniProt P11229); assay: Cholinergic receptor muscarinic 1 (CHRM1) small molecule agonists, cell-based qHTS assay (AID 1963589); further: nearly all actives have a fitted effect of over 35% in size
Outline: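 Calcium flux read-out: kinetic fluorescence at 1 sec intervals after pin-tool compound addition to dye-loaded CHRM1-CHO cells (human M1). Agonist mode; 15 concentrations tested in triplicate independent runs.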

[16] = cAMP Responsive Elements (CRE) small molecule agonists, cell-based qHTS assay (AID 1963590)
Outline: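 Beta-lactamase reporter readout: LiveBLAzer B/G FRET substrate, 2 h at room temperature, added after 3 h compound treatment of CRE-bla HEK 293T cells at 37 C/5% CO2.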

[17] = cAMP Responsive Elements (CRE) small molecule antagonists, cell-based qHTS assay (AID 1963591; active means well fitted inhibition curve with a large enough effect in the signal ratio in the repeat runs, not every such curve was filed as active; the % refers to the signal ratio)
Outline: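 HEK293T CRE-bla; 18 h preincubation; compound pin-transfer; NKH477 0.25 uM final, 3 h, 37 C; LiveBLAzer FRET substrate 2 h RT.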

[18] = molecular target: Beta-2 adrenergic receptor (Homo sapiens) (UniProt P07550); assay: Adrenergic beta2 receptor (ADRB2) small molecule antagonists, cell-based qHTS assay (AID 1963592); further: series mostly up to about 92 µM; nearly all actives have a fitted effect of over 50% in size
Outline: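 Assay format: CHO-ADRB2 cells, 18-20hr seeding at 37C/5% CO2, then compound plus 1nM isoproterenol agonist mix for 0.5hr RT. Homogeneous time-resolved fluorescence cAMP detection after 1hr, expressed as 665/615 nm ratio.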

[19] = molecular target: D(2) dopamine receptor (Homo sapiens) (UniProt P14416); assay: Dopamine D2 receptor (DRD2) small molecule agonists, cell-based qHTS assay (AID 1963594); further: nearly all actives have a fitted effect of over 35% in size
Outline: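 HEK293 cells stably expressing human DRD2, pre-treated with PDE inhibitor Ro20-1724 (0.1 mM final) and compound 10 min at room temperature, then stimulated with NKH477 (200nM […]) for 30 min. cAMP read by HTRF (665/620 nm).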

[20] = molecular target: D(2) dopamine receptor (Homo sapiens) (UniProt P14416); assay: Dopamine D2 receptor (DRD2) small molecule antagonists, cell-based qHTS assay (AID 1963595; active means well fitted inhibition curve with a large enough effect in the signal ratio in the repeat runs, with a control signal flat; the % refers to the signal ratio)
Outline: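 Human DRD2 antagonist qHTS measuring cAMP by HTRF. The cells are exposed to compound for 10 min, then to NKH477 (200 nM) and quinpirole (12 nM) for 30 min at RT, with Ro20-1724 (0.1 mM) present throughout.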

Chain of D(2) dopamine receptor (Homo sapiens) (P14416 whole entry, looked up): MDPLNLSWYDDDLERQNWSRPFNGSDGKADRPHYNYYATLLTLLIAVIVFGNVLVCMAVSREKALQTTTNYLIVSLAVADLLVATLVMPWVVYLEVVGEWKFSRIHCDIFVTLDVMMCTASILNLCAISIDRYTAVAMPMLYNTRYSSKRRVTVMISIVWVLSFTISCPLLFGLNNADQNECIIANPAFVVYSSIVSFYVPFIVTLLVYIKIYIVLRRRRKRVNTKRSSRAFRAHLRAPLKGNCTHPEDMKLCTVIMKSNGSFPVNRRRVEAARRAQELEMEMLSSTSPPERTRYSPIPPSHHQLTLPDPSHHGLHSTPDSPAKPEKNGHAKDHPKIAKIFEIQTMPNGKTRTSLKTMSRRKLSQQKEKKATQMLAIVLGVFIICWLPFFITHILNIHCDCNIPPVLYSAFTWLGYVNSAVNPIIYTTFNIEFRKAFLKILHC
Chain of Beta-2 adrenergic receptor (Homo sapiens) (P07550 whole entry, looked up): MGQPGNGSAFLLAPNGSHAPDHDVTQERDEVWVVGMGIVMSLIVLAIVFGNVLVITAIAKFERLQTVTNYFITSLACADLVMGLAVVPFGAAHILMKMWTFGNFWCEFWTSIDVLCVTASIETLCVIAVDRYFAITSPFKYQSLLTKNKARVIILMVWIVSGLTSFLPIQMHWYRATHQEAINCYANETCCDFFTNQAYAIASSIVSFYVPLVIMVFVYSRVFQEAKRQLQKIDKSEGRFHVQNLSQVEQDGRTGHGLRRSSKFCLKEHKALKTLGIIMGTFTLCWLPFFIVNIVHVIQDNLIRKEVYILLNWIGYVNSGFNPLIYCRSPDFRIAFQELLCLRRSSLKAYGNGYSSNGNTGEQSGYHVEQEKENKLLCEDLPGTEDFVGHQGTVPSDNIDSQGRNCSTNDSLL
Chain of Muscarinic acetylcholine receptor M1 (Homo sapiens) (P11229 whole entry, looked up): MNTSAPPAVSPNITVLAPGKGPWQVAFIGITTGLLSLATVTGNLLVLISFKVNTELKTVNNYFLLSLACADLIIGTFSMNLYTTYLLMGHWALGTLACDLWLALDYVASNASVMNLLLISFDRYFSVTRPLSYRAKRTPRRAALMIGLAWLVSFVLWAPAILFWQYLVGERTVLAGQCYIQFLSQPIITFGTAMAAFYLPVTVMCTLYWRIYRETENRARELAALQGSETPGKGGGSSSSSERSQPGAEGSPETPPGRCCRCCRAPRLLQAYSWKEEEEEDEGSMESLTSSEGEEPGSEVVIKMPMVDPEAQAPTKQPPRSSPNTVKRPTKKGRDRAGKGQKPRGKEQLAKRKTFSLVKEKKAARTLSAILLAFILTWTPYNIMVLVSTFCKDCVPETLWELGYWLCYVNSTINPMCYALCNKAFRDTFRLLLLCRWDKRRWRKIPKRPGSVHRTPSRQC
Chain of 5-hydroxytryptamine receptor 2A (Homo sapiens) (P28223 whole entry, looked up): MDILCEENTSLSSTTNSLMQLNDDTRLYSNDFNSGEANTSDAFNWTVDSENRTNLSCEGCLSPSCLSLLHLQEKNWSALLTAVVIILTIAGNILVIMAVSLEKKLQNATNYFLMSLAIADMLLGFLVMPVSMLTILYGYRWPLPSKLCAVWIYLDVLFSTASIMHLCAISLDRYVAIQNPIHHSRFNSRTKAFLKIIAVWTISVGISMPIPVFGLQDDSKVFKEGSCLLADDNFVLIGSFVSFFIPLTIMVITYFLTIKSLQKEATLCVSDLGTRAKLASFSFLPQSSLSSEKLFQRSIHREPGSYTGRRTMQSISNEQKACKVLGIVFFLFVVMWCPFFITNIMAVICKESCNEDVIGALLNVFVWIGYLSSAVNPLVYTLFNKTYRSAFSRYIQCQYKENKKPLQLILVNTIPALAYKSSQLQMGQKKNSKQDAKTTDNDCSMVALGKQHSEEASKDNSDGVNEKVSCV
Chain of KiSS-1 receptor (Homo sapiens) (Q969F8 whole entry, looked up): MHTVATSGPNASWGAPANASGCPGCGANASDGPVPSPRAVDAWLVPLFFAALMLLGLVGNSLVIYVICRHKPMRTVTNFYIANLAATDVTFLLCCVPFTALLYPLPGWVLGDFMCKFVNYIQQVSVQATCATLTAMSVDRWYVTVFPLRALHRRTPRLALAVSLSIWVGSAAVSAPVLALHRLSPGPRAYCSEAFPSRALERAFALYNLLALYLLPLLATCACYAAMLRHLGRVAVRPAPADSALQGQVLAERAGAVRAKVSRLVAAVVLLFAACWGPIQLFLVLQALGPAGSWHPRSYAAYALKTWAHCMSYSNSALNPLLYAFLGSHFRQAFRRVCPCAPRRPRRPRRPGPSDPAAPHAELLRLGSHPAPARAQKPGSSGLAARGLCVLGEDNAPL
Chain of Gonadotropin-releasing hormone receptor (Homo sapiens) (P30968 whole entry, looked up): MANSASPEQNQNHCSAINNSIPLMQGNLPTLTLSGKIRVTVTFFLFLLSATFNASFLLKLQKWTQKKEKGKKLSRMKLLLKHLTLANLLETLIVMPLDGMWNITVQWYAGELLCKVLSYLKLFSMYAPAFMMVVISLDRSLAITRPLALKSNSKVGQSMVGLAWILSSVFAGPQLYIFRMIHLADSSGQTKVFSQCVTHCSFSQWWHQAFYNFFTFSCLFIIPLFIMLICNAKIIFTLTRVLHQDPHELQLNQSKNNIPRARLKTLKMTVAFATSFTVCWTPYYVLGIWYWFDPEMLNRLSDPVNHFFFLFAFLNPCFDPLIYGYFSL

SMILES | Potency [1] | Potency [2] | Potency [3] | Potency [4] | Potency [5] | Potency [6] | Potency [7] | Potency [8] | Potency [9] | Potency [10] | Potency [11] | Potency [12] | Potency [13] | Potency [14] | Potency [15] | Potency [16] | Potency [17] | Potency [18] | Potency [19] | Potency [20]
ClC(Cl)=C(c1ccc(Cl)cc1)c1ccc(Cl)cc1 | 39.5 µM (active) | inactive | inactive | inactive | inactive | inactive | inactive | inactive | inactive | inactive | inactive | inactive | inactive | inactive | inactive | inactive | inactive | inactive | inactive | inactive
Cc1ccccc1N | inactive | inactive | inactive | inactive | inactive | inactive | inactive | inactive | inactive | inactive | inactive | inactive | inactive | inactive | inactive | inactive | inactive | inactive | inactive | –
CCCCN(CCCC)N=O | inactive | inactive | inactive | inactive | inactive | inactive | inactive | inactive | inactive | inactive | inactive | inactive | inactive | inactive | inactive | inactive | inactive | inactive | inactive | inactive
Nc1ccc([As](=O)(O)O)cc1 | inactive | inactive | inactive | inactive | inactive | inactive | inactive | inactive | inactive | inactive | inactive | inactive | inactive | inactive | inactive | inactive | inactive | inactive | inactive | inactive
Cc1cc(Cl)ccc1O | inactive | inactive | inactive | inactive | inactive | inactive | inactive | inactive | inactive | inactive | inactive | inactive | inactive | inactive | inactive | inactive | inactive | inactive | inactive | inactive
Brc1ccc(Oc2cc(Br)c(Br)cc2Br)c(Br)c1 | inactive | 12.3 µM (active) | inactive | inactive | inactive | inactive | inactive | inactive | inactive | inactive | inactive | inactive | inactive | inactive | inactive | inactive | inactive | inactive | inactive | inactive
O=C(O)C(F)(F)C(F)(F)C(F)(F)C(F)(F)C(F)(F)C(F)(F)F | inactive | inactive | inactive | inactive | inactive | inactive | inactive | inactive | inactive | inactive | inactive | inactive | inactive | inactive | inactive | inactive | inactive | inactive | inactive | –
O=C(NC(=O)c1c(F)cccc1F)Nc1cc(Cl)c(OC(F)(F)C(F)C(F)(F)F)cc1Cl (stereo unspecified) | inactive | inactive | inactive | inactive | inactive | inactive | inactive | inactive | inactive | inactive | inactive | inactive | inactive | 9.42 µM (active) | inactive | inactive | inactive | inactive | inactive | –
Clc1ccc(C(Cl)(Cl)Cl)cc1 | inactive | inactive | inactive | inactive | inactive | inactive | inactive | inactive | inactive | inactive | inactive | inactive | inactive | inactive | inactive | inactive | inactive | inactive | inactive | inactive
O=C([O-])c1ccccn1.O=C([O-])c1ccccn1.O=C([O-])c1ccccn1.[Cr+3] | inactive | inactive | inactive | inactive | inactive | inactive | inactive | inactive | inactive | inactive | inactive | inactive | inactive | inactive | inactive | inactive | inactive | inactive | inactive | –
O=C(O)c1cc(Cl)ccc1Cl | inactive | inactive | inactive | inactive | inactive | inactive | inactive | inactive | inactive | inactive | inactive | inactive | inactive | inactive | inactive | inactive | inactive | inactive | inactive | inactive
O=C1C=CC(=O)C=C1 | inactive | inactive | inactive | inactive | inactive | inactive | inactive | inactive | inactive | inactive | inactive | inactive | inactive | inactive | inactive | inactive | inactive | inactive | inactive | inactive
CCCCOCC1CO1 (stereo unspecified) | inactive | inactive | inactive | inactive | inactive | inactive | inactive | inactive | inactive | inactive | inactive | inactive | inactive | inactive | inactive | inactive | inactive | inactive | inactive | inactive
BrC(Br)Br | inactive | inactive | inactive | inactive | inactive | inactive | inactive | inactive | inactive | inactive | inactive | inactive | inactive | inactive | inactive | inactive | inactive | inactive | inactive | inactive
COC[C@H](C)N(C(=O)CCl)c1c(C)csc1C | inactive | inactive | inactive | inactive | inactive | inactive | inactive | inactive | inactive | inactive | inactive | inactive | inactive | inactive | inactive | inactive | inactive | inactive | inactive | inactive
